Experimental data from PubChem BioAssay (NCATS).
Records with an inconclusive call do not appear. The source made the active and inactive calls. Calls come from the whole dose curve; as a rule, active = well fitted curve in the direction sought with a large enough effect; inconclusive = small, poorly fitted or top-dose-only effect, or another doubt; inactive = no such curve, though single readings can be large; an effect the other way counts as inactive or inconclusive.

What was measured:
C33A = test: Primary qHTS to identify gynecologic anti-cancer compounds using libraries of approved drugs and bioactive compounds (AID 1345084); conditions: Gynecologic cancer cell panel viability, ATPlite luminescence, 48 h; series mostly up to 57.5 µM; note: nearly all actives have a fitted effect of over 55% in size
In short: (§1)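 Cell viability after 48 h drug treatment, ATPlite luminescence readout; five doses.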

CASKI = test: as above; conditions: Gynecologic cancer cell panel viability, ATPlite luminescence, 48 h; series mostly up to 57.5 µM
In short: as §1

CAOV3 = test: as above; conditions: Gynecologic cancer cell panel viability, ATPlite luminescence, 48 h; series mostly up to 57.5 µM
In short: as §1

MCC-13 = test: qHTS assay to identify novel small-molecules to repurpose for Merkel cell carcinoma treatment (AID 1296009); conditions: MCC and control cell lines, CellTiter-Glo viability, 72 h; series mostly up to 46 µM; note: nearly all actives have a fitted effect of over 60% in size
In short: (§2)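 Cell viability, measured as CellTiter-Glo luminescence, was normalized between DMSO and no-cell wells. The cells had been exposed to 8- or 11-point compound dilutions for 72 hr at 37 degree celsius.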

MCC-26 = test: as above; conditions: MCC and control cell lines, CellTiter-Glo viability, 72 h; series mostly up to 46 µM
In short: as §2

MKL-2 = test: as above; conditions: MCC and control cell lines, CellTiter-Glo viability, 72 h; series mostly up to 46 µM
In short: as §2

WaGa = test: as above; conditions: MCC and control cell lines, CellTiter-Glo viability, 72 h; series mostly up to 46 µM
In short: as §2

MKL-1 = test: as above; conditions: MCC and control cell lines, CellTiter-Glo viability, 72 h; series mostly up to 46 µM
In short: as §2

UISO = test: as above; conditions: MCC and control cell lines, CellTiter-Glo viability, 72 h; series mostly up to 46 µM
In short: as §2

NIH3T3 = test: as above; conditions: MCC and control cell lines, CellTiter-Glo viability, 72 h; at 44.8 µM (top of the series) unless noted
In short: as §2

Measured: Potency
Potency is the fitted concentration of half-maximal effect.

C[N+](C)(C)CCCCCCCCCC[N+](C)(C)C
inactive: C33A | CASKI

CC(C)COCC(CN(Cc1ccccc1)c1ccccc1)N1CCCC1 (stereo not drawn)
inactive: CASKI
active: CAOV3 25.1 µM

CC[N+](C)(C)c1cccc(O)c1
inactive: C33A | CAOV3 | CASKI

CCC(=O)c1ccc2c(c1)N(CCCN(C)C)c1ccccc1S2
inactive: MCC-13 | MCC-26 | C33A | CASKI

COC(=O)[C@H]1[C@H]2C[C@@H]3c4[nH]c5cc(OC)ccc5c4CCN3C[C@H]2C[C@@H](OC(=O)c2cc(OC)c(OC)c(OC)c2)[C@@H]1OC
inactive: MCC-13 | C33A | CAOV3 | CASKI

CC(C)(C)c1ccc(C(=O)CCCN2CCC(OC(c3ccccc3)c3ccccc3)CC2)cc1
inactive: C33A | CASKI
active: MKL-2 7.5 µM | WaGa 15 µM | CAOV3 28.2 µM

CN(C)CCCN1c2ccccc2Sc2ccc(C(F)(F)F)cc21
inactive: MCC-26
active: MKL-2 13.3 µM | WaGa 26.6 µM

CC(C)NCC(O)c1cc(O)cc(O)c1 (stereo not drawn)
inactive: MCC-13 | MCC-26 | MKL-1 | UISO | WaGa | C33A | CAOV3 | CASKI

CN(C)CCCN1c2ccccc2Sc2ccccc21
inactive: MCC-13 | MCC-26 | MKL-1 | C33A | CAOV3 | CASKI

CN/C(=C\[N+](=O)[O-])NCCSCc1ccc(CN(C)C)o1
inactive: MCC-13 | MCC-26 | MKL-2 | UISO | WaGa | C33A | CAOV3 | CASKI

COCCOC(=O)C1=C(C)NC(C)=C(C(=O)OC(C)C)C1c1cccc([N+](=O)[O-])c1 (stereo not drawn)
active: WaGa 26.6 µM
inactive: MCC-13 | MCC-26 | C33A | CAOV3 | CASKI

COC(=O)C1=C(C)NC(C)=C(C(=O)OCCN(C)Cc2ccccc2)C1c1cccc([N+](=O)[O-])c1 (stereo not drawn)
inactive: C33A | CASKI
active: UISO 23.7 µM

C[n+]1cc2c3c(ccc2c2ccc4cc5c(cc4c21)OCO5)OCO3
active: MCC-26 3.66 µM | MKL-1 1.46 µM | MKL-2 0.651 µM | UISO 1.3 µM | WaGa 1.03 µM | C33A 2 µM

CC(C)[N+](C)(CCOC(=O)C1c2ccccc2Oc2ccccc21)C(C)C
inactive: MCC-13 | MCC-26 | NIH3T3 | UISO | C33A | CAOV3 | CASKI

COC(=O)[C@@H](N)Cc1ccc(O)c(O)c1
inactive: MCC-13 | MCC-26 | UISO | C33A | CAOV3 | CASKI

Cc1nc2sccn2c(=O)c1CCN1CCC(=C(c2ccc(F)cc2)c2ccc(F)cc2)CC1
inactive: MCC-13 | MCC-26 | MKL-1 | UISO | C33A | CAOV3 | CASKI

C[C@]12CC[C@@H]3c4ccc(O)cc4C[C@@H](CCCCCCCCCS(=O)CCCC(F)(F)C(F)(F)F)[C@H]3[C@@H]1CC[C@@H]2O (stereo partly drawn)
inactive: MCC-13 | MCC-26 | MKL-1 | WaGa | C33A | CAOV3 | CASKI

CC1=C(C)C(=O)C(CCCCC#CCCCC#CCO)=C(C)C1=O
inactive: MCC-13 | MCC-26 | CAOV3 | CASKI
active: MKL-2 26.6 µM | WaGa 21.1 µM

CCNC(=O)N1CCN(CCCC(c2ccc(F)cc2)c2ccc(F)cc2)CC1
inactive: MCC-13 | MCC-26 | MKL-1 | C33A | CAOV3 | CASKI

CNCCCN1c2ccccc2CCc2ccccc21
inactive: MCC-13 | MCC-26 | C33A

COc1cc2c(cc1OC)-c1cc(=Nc3c(C)cc(C)cc3C)n(C)c(=O)n1CC2
inactive: CAOV3
